Results on four compounds are retold here after ChEMBL document CHEMBL1961873, “Compounds: GSK PKIS; Assays: Nanosyn kinase panel” (2012).

As usually defined, the inhibition is the relative decrease from the control value, in per cent.

Molecules are shown by their SMILES.

For assay [1], the target named is High affinity nerve growth factor receptor (Homo sapiens) (UniProt P04629). The note with it: at 1 µM.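 Further: each value is the mean percent inhibition of TRKA.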
Assay [2] has as its target BDNF/NT-3 growth factors receptor (Homo sapiens) (UniProt Q16620). The note with it: at 0.1 µM.
Assay [3] has the same target. The following applies: at 1 µM.
Assay [4] has as its target NT-3 growth factor receptor (Homo sapiens) (UniProt Q16288). The note with it: at 0.1 µM.
Assay [5] has the same target. The note with it: at 1 µM.
The target of assay [6] is T1, Tyrosine-protein kinase TXK (Homo sapiens) (UniProt P42681).
T1 sequence (whole entry): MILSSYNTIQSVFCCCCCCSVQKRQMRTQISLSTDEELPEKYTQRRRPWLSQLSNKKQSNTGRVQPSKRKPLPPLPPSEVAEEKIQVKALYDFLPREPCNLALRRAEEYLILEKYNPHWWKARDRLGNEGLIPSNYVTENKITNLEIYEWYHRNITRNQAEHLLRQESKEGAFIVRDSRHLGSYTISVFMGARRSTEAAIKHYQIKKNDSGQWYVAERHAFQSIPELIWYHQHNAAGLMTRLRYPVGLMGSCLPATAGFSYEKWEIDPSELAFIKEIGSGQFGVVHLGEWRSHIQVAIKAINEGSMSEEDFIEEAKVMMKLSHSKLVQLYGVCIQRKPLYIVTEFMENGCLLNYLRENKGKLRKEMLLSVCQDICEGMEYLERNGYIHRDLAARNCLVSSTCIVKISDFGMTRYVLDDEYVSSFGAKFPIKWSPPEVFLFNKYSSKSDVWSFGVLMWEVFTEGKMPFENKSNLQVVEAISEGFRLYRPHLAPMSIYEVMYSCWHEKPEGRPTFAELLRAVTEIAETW
The note with it: at 0.1 µM.

Assay [7] has as its target T1, Tyrosine-protein kinase TXK (Homo sapiens). The note with it: at 1 µM.
Assay [8] addresses Non-receptor tyrosine-protein kinase TYK2 (Homo sapiens) (UniProt P29597). The note with it: at 0.1 µM.
Assay [9] addresses T2, Dual specificity protein kinase TTK (Homo sapiens) (UniProt P33981).
T2 sequence (whole entry): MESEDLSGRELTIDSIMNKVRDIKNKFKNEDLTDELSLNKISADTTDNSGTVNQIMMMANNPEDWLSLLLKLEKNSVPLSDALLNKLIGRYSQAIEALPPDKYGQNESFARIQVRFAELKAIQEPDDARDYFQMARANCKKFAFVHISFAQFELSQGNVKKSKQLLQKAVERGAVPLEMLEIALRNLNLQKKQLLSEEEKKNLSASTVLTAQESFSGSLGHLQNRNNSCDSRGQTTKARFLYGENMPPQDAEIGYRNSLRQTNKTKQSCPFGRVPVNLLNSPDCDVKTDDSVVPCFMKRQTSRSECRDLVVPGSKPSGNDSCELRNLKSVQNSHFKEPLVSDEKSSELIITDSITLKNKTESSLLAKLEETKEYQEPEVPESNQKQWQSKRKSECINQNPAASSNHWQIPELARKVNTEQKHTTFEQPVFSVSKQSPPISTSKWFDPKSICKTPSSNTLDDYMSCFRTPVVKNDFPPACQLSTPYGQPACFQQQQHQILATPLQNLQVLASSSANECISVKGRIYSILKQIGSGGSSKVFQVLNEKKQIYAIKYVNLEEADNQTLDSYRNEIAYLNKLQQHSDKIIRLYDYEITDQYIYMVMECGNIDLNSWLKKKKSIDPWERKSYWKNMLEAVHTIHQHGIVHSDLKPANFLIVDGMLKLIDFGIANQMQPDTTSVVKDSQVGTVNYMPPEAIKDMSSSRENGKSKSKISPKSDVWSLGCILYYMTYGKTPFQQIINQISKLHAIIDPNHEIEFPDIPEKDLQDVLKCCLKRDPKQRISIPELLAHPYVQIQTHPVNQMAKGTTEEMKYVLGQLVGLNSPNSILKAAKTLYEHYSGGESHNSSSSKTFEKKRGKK
The note with it: at 1 µM.

Assay [10] concerns the target T3, Aurora kinase A (Homo sapiens) (UniProt O14965).
T3 sequence (whole entry): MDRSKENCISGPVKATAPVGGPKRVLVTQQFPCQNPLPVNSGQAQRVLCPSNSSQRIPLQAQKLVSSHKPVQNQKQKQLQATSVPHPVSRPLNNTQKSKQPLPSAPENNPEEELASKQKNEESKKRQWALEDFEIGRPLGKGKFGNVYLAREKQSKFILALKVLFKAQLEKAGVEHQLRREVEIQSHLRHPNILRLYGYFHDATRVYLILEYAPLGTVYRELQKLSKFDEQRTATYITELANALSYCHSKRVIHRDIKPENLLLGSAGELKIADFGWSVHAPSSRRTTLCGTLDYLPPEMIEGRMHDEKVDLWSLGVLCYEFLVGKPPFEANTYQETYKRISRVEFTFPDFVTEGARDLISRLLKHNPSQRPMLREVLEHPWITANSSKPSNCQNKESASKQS
The note with it: at 0.1 µM.

Assay [11] deals with T3, Aurora kinase A (Homo sapiens). The note with it: at 1 µM.
In assay [12] the target is Aurora kinase B (Homo sapiens) (UniProt Q96GD4). The note with it: at 0.1 µM.
Aurora kinase B (Homo sapiens), sequence (Q96GD4 whole entry): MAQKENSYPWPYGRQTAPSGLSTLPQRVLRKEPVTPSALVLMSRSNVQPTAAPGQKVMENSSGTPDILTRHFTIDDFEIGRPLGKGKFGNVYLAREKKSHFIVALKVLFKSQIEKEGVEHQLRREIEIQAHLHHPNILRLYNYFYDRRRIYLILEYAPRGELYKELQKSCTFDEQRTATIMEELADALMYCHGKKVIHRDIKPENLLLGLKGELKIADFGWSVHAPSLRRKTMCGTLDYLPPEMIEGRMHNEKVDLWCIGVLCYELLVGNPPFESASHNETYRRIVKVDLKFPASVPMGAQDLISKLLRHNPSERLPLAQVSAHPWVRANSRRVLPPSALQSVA
For assay [13] the target is unchanged. The note with it: at 1 µM.
In assay [14] the target is T4, Aurora kinase C (Homo sapiens) (UniProt Q9UQB9).
T4 sequence (whole entry): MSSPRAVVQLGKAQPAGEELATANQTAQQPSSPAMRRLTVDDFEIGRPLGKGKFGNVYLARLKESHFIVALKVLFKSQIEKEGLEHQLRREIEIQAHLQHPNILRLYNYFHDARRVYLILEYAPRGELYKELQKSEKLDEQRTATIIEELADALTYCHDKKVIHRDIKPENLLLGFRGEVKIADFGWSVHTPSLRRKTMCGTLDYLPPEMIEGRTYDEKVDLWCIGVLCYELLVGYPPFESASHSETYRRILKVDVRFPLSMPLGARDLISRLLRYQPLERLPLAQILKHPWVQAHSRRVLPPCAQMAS
The following applies: at 0.1 µM.

Assay [15] concerns the target T4, Aurora kinase C (Homo sapiens). The following applies: at 1 µM.
Assay [16] has as its target Serine/threonine-protein kinase 10 (Homo sapiens) (UniProt O94804). The note with it: at 0.1 µM.
The target is the same in assay [17]. The note with it: at 1 µM.
Assay [18] deals with T5, Mitogen-activated protein kinase kinase kinase kinase 2 (Homo sapiens) (UniProt Q12851).
T5 sequence (whole entry): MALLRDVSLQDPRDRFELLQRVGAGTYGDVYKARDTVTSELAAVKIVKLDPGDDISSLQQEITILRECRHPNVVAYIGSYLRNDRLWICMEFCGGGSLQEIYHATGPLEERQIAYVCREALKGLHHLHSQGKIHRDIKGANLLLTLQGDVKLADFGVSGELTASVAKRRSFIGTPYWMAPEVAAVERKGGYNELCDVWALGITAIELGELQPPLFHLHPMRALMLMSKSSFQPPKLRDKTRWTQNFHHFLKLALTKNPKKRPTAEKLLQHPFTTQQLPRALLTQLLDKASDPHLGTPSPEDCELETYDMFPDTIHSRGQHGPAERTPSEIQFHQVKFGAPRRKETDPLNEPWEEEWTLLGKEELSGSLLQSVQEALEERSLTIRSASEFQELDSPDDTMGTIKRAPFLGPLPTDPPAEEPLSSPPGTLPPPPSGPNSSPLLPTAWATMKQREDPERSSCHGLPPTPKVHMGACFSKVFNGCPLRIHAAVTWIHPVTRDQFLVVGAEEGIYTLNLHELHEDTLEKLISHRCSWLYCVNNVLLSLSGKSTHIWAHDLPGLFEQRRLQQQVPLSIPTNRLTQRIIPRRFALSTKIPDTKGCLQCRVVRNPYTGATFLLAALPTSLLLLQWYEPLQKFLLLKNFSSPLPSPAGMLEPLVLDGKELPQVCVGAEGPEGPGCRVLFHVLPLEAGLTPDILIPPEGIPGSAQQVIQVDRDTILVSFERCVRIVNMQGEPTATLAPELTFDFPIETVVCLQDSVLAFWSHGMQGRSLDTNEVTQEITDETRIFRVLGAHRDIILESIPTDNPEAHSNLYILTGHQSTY
The note with it: at 0.1 µM.

For assay [19], the target named is T5, Mitogen-activated protein kinase kinase kinase kinase 2 (Homo sapiens). The following applies: at 1 µM.
The target of assay [20] is Mitogen-activated protein kinase kinase kinase kinase 4 (Homo sapiens) (UniProt O95819). The following applies: at 0.1 µM.

Serine/threonine-protein kinase 10 (Homo sapiens), sequence (O94804 whole entry, looked up): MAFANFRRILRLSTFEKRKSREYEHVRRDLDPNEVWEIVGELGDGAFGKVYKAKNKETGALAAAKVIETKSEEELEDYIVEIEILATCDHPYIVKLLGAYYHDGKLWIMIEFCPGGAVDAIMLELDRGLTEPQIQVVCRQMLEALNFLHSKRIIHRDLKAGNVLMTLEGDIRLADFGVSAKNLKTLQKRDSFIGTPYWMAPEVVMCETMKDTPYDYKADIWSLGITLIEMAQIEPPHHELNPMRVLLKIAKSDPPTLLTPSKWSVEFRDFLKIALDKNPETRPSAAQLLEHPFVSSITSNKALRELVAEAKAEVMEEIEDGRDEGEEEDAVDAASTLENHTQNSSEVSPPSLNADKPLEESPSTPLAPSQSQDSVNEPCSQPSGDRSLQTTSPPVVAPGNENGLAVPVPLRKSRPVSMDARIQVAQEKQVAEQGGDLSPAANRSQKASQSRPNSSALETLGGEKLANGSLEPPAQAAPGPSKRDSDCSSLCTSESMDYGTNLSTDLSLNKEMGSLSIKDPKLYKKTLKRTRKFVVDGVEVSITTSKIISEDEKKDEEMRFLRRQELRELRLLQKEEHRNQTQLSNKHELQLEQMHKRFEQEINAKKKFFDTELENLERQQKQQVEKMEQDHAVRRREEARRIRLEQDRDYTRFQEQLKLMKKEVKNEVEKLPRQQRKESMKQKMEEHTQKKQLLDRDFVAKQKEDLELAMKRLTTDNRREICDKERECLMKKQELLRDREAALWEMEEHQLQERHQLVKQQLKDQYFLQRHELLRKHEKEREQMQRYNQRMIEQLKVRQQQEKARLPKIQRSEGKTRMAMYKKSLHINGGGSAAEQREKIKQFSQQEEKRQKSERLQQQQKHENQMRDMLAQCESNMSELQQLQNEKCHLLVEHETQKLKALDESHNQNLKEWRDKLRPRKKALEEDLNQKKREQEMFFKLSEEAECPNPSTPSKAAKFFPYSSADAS
High affinity nerve growth factor receptor (Homo sapiens), sequence (P04629 33-796 limits assumed): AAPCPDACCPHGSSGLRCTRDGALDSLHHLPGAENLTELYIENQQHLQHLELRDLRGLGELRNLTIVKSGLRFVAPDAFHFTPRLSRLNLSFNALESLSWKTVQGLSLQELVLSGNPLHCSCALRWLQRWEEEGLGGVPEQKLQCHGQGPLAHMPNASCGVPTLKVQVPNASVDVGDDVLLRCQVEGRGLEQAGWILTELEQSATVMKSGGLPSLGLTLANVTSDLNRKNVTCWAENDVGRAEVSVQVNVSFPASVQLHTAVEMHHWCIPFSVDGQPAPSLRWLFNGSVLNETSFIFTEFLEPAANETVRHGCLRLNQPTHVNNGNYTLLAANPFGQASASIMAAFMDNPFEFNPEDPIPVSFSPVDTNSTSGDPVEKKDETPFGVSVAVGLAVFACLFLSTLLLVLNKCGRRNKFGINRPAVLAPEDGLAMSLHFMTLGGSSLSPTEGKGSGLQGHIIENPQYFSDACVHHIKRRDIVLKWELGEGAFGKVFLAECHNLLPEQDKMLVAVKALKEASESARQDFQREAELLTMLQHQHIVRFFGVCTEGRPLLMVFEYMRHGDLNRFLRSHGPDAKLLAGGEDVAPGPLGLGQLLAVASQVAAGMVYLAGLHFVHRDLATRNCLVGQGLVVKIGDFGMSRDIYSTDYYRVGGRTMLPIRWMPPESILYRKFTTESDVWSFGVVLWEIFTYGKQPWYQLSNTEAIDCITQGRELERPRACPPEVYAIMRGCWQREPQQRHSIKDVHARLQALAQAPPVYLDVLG
Non-receptor tyrosine-protein kinase TYK2 (Homo sapiens), sequence (P29597 whole entry): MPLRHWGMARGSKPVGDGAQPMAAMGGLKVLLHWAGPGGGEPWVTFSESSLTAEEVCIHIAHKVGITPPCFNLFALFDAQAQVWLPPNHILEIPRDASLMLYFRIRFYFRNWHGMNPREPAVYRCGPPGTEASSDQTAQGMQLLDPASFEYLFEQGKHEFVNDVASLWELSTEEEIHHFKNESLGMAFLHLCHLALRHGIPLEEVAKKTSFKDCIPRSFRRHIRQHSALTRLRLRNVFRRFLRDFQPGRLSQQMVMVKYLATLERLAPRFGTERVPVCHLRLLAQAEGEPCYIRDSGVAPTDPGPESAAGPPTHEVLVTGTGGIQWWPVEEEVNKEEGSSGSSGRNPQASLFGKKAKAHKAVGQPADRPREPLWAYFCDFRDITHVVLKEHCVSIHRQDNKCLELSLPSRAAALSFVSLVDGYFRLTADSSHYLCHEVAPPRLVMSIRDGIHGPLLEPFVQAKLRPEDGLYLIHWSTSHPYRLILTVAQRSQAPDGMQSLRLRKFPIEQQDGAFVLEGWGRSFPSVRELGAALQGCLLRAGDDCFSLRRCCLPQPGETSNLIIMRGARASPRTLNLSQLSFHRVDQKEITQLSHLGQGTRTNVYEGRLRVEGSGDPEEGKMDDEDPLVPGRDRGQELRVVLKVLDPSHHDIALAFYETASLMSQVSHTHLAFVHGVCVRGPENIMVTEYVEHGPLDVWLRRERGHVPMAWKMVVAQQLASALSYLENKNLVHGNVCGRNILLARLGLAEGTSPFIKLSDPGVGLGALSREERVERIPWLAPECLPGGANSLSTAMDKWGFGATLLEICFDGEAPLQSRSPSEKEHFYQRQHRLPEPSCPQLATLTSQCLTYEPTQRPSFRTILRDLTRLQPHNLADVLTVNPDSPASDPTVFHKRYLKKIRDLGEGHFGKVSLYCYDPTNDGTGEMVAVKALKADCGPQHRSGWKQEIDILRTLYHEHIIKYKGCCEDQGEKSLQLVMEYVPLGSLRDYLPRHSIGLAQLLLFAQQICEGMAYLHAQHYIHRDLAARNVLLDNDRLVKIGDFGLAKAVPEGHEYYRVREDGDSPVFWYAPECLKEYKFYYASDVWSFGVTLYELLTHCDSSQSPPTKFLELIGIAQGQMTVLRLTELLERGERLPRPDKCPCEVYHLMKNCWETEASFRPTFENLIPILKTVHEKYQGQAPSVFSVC
NT-3 growth factor receptor (Homo sapiens), sequence (Q16288 32-839 limits assumed): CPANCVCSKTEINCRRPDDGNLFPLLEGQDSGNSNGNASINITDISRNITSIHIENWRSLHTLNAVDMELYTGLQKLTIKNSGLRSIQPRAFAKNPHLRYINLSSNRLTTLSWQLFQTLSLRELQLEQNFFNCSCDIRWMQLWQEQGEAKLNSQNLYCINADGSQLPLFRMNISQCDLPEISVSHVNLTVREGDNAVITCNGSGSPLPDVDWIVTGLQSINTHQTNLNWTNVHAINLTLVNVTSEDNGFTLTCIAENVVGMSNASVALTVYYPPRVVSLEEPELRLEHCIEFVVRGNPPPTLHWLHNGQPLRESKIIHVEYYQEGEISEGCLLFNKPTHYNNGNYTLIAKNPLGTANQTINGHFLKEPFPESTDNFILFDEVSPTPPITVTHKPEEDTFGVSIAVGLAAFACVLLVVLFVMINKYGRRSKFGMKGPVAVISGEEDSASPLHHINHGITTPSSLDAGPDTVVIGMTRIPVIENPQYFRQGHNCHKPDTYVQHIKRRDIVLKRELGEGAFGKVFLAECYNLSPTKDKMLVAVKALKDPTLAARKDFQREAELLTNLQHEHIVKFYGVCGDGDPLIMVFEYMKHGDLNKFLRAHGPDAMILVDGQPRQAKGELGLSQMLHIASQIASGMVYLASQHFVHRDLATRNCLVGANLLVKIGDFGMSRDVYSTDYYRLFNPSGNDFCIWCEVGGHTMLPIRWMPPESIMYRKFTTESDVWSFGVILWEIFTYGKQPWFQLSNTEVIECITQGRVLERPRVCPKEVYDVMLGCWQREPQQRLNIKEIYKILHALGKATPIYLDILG
BDNF/NT-3 growth factors receptor (Homo sapiens), sequence (Q16620 32-822 limits assumed): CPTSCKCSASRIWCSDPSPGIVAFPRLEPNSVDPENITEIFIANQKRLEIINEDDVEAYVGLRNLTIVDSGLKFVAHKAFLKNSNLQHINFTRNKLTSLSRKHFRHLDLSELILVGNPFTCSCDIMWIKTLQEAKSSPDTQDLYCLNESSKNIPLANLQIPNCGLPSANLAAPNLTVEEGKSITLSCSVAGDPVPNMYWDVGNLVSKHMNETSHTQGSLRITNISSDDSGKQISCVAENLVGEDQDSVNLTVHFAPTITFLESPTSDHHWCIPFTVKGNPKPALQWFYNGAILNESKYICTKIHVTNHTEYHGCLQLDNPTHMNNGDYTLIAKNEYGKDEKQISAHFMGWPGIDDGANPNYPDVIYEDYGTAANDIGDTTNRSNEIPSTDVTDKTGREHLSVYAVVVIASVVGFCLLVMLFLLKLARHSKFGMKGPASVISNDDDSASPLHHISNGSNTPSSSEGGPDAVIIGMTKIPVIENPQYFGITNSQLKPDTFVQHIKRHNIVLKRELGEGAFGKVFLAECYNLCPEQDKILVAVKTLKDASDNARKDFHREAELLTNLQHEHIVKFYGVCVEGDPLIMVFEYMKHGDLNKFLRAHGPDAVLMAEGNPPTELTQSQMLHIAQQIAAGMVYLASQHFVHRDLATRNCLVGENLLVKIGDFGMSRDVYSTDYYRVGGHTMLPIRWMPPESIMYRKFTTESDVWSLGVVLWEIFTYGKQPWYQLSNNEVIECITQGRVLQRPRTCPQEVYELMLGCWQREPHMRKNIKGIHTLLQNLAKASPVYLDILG

Regarding `O=S(=O)(CCNCc1ccc(-c2ccc3ncnc(Nc4ccc(OCc5cccc(F)c5)c(Cl)c4)c3c2)o1)c1ccccc1`, the inhibition was 1.84% in [1]; 3.5% in assay [2]; 5.72% in assay [3]; 3.32% in [4]; 5.45% in assay [5]; -1.02% in [6]. For the same compound, the inhibition in assay [7] is 5.43%; in [8], -1.8%; in assay [9], 9.69%; in assay [10], 6.02%; in assay [11], 6.24%; in assay [12], 5.41%. Besides, the inhibition in assay [13] stood at 11.8%; in assay [14], 2.93%; in [15], 10.2%; in [16] it was 9.92%; in assay [17], 17.5%; in [18], 2.04%. In addition, the results for the inhibition in assay [19] and in assay [20] were 5.59% and 4.02%, respectively.
As to `Fc1ccc(-c2nn3ncccc3c2-c2ccnc(Nc3ccc4c(c3)OCCO4)n2)cc1`, the inhibition in assay [1] came out at 16.7%; in assay [2] it was 4.94%; in [3] it was 12.8%; in [4] it was 3.72%; in assay [5], 8.83%; in [6], 10.8%. The inhibition in assay [7] is 38%; in assay [8], -8.76%; in assay [9], 19.2%; in [10], 2.98%; in [11] it was 33.7%; in [12], 4.26%. Further, the inhibition in assay [13] was determined as 12.2%; in assay [14] it was 1.04%; in assay [15], 22.9%; in [16] it was 10.8%; in [17], 41.8%; in assay [18], 1.14%. For the same compound, the values for the inhibition in assay [19] and in [20] were 12.1% and 20.1%, respectively.
For `c1ccc(-c2nc3n(c2-c2ccc4c(c2)OCO4)CCC3)nc1`, the inhibition was 2.69% in assay [1]; -0.27% in assay [2]; 2.27% in [3]; -0.01% in assay [4]; 3.2% in assay [5]; 1.77% in assay [6]. The inhibition in assay [7] was 1.77%; in [8] it was -1.06%; in assay [9] it was 0.07%; in [10], 0.45%; in [11], 2.32%; in [12] it was 1.52%. The inhibition is 2.28% in assay [13]; 0.37% in assay [14]; -3.23% in assay [15]; -0.05% in assay [16]; 3.42% in assay [17]; 2.19% in assay [18]. The inhibition in [19] is 2.78%; in [20], 2.84%.
As to `CCNC(=O)O[C@H]1CN[C@H](C#Cc2cc3ncnc(Nc4ccc(OCc5cccc(F)c5)c(Cl)c4)c3s2)C1`, the inhibition is 3.06% in [1]; 3.01% in [2]; 1.6% in assay [3]; 2.47% in assay [4]; 1.74% in [5]; 3.06% in assay [6]. Further, the inhibition in assay [7] was 3.99%; in assay [8], -3.3%; in assay [9], 10.4%; in [10], 1.24%; in assay [11], 9.61%; in assay [12], 0.34%. The inhibition in assay [13] was 8.23%; in assay [14] it was 1.85%; in assay [15], 12%; in assay [16], 3.53%; in assay [17], 9.99%; in assay [18] it was 0.18%. The inhibition in [19] was determined as 2.21%; in assay [20] it was 4.18%.
